Source: PubChem BioAssay
Where “and” joins values, the source holds several entries; their conditions need not be identical. Identical values can stand only once. Calls of active or inactive are those of the source.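 The calls were made as follows, unless noted: active = thallium flux through the channel raised or lowered by more than 3 SD from vehicle-only wells, actives on both sides; inactive = the rest.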

What was measured:
[1] = tested on: Hepatitis C virus NS3 helicase; assay: HCV NS3 helicase inhibitors, primary screen, biochemical, fluorescence polarization, NIH Clinical Collection (AID 743270; call rule not given here); settings: NS3 helicase binding to Cy5-dT15 DNA, stronger effect = higher value, concentration not given here
[2] = target: Single-stranded DNA-binding protein (Escherichia coli (strain K12)) (UniProt P0AGE0); assay: E. coli SSB displacement from DNA, counter-screen for HCV NS3 helicase inhibitor project, biochemical, fluorescence polarization, NIH Clinical Collection (AID 743271; in the data active = inhibition above about 28%); settings: stronger effect = higher value, concentration not given here
[3] = fluorescence interference in NS3h assay format, artefact control for HCV NS3 helicase inhibitor project, biochemical, NIH Clinical Collection (AID 743272; call rule not given here;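 also: HCV NS3 helicase with a Cy5 labelled single stranded DNA probe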); settings: fluorescence interference counterscreen, stronger effect = lower value
[4] = stimulators of nuclear beta-catenin in C2C12, primary screen, imaging, WNT3A-conditioned medium, mouse C2C12, NPC library (AID 1117326; in the data active = nuclear beta-catenin stimulation mostly above about 4.2%, no sharp cut-off; inactive = mostly below about 10%); settings: stronger effect = higher value
[5] = stimulators of insulin release from INS-1E, primary screen, cell-based, 5 mM glucose, NPC library (AID 1117329;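 active = compound raises insulin release from rat beta cells at 5 mM glucose, no numeric limit stated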); settings: rat INS-1E insulin secretion, at 10 µM, stronger effect = higher value
[6] = growth inhibition of GSK3B-pretreated HCT116 cells – cell-based, CellTiter-Glo, 0.2 to 20 µM (AID 1117336;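 active = compounds lowering colon cancer cell viability after pretreatment blocking the GSK3B kinase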); settings: HCT116 viability after GSK3B inhibitor, at 20 µM, stronger effect = higher value
[7] = inhibition of endothelial tube formation, primary screen, imaging, VEGF stimulated, CD31 staining, tube area, NPC library (AID 1117340;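 active = compound that reduces growth-factor-driven endothelial tube area in a mixed cell culture, no cutoff stated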); settings: VEGF-stimulated ADSC/ECFC co-culture, at 10 µM, stronger effect = higher value
[8] = glucagon-like peptide 1 release enhancers, primary assay, NCI-H716 cell line, NPC library (AID 1117341;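 active = compound raises GLP1 secretion from the human gut endocrine cells, with no numeric limit stated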); settings: NCI-H716 cells, at 10 µM, stronger effect = higher value
[9] = HCT116 colon cancer cell growth inhibition, primary screen, CellTiter-Glo luminescence, NPC library (AID 1117342;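 active = compounds that lower survival of HCT116 colon cancer cells in the luminescence readout, no numeric limit stated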); settings: at 20 µM (top of the series)
[10] = CellTiter-Glo luminescent readout of SW480 viability loss, NPC library primary (AID 1117343;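 active = compounds that lower viability of the colon cancer cells in the luminescence readout, with no numeric limit stated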); settings: CellTiter-Glo luminescence; at 20 µM (top of the series)
[11] = decreased DLD-1 cellular survival, CellTiter-Glo luminescent readout, NPC compound collection, primary HTS (AID 1117346;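 active = compounds that lower survival of DLD-1 colon cancer cells in the luminescence readout, no cutoff given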); settings: DLD-1 viability, CellTiter-Glo luminescence; at 20 µM (top of the series)
[12] = target: 6-phosphogluconate dehydrogenase, decarboxylating (Homo sapiens) (UniProt P52209); assay: 6PGD enzyme inhibitors, primary screen, biochemical, human, recombinant enzyme, NADPH absorbance (AID 1159550;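 active = at least 20% inhibition of 6-phosphogluconate dehydrogenase activity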); settings: recombinant 6PGD, NADPH absorbance 341 nm; at 10 µM; stronger effect = higher value
[13] = differential killing of epithelial or mesenchymal cells, primary screen, imaging, PC-3E GFP, TEM4-18 mCherry, co-culture (AID 1345086;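 active = compounds killing one labelled cell type while sparing the other, by normalised counts and ratio limits, not self-fluorescent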;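 as to all read-outs here: cells exposed to compound for 72 h before imaging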;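 as to red/green cell ratio (normalised): normalised mesenchymal count divided by normalised epithelial count so high means epithelial killing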); settings: imaging cell counts, at 1 µM; for red/green cell ratio (normalised): actives lie on both sides, counts scaled to control wells, 1 = unselective
[14] = survival rescue of mitochondrial mutant cells in low glucose, primary screen, MELAS cybrids, Rieske KO mouse fibroblasts, CellTiter-Glo (AID 1508586;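 active = mean z-score across replicates of 1.96 or higher in either the MELAS or the Rieske mutant cell line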;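 also: z relative to plate mean and SD of compound and empty wells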)
[15] = target: NAD(+) hydrolase SARM1 (Homo sapiens) (UniProt Q6SZW1); assay: SARM1 TIR NADase inhibitors, cell lysate, NAD-Glo luminescence (AID 1508614;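 active = compound whose remaining NAD level is above about 45 nM, limit read from the data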;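 also: higher remaining NAD means stronger inhibition of SARM1 NADase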); settings: SAM-TIR HEK293T lysate NADase, at 1 µM, stronger effect = higher value
[16] = target: Mitogen-activated protein kinase 7 (Homo sapiens) (UniProt Q13164); assay: ERK5 transactivation activators in reporter cells, primary screen, cell-based, HTS (AID 1508626;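 active = luciferase signal above three times the same-plate solvent-only control wells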;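 also: luciferase driven by Gal4-ERK5 fusion binding five Gal4 sites before minimal TATA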); settings: HeLa Gal4-ERK5 transactivation, 18 h, at 5 µM, stronger effect = higher value
[17] = tested on: F380Y; assay: modulators of BK channel variants, profiling panel, selectivity assay, cell-based, U2OS BacMam, thallium flux, beta subunits (AID 1259406); settings: at 30 µM;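 also: initial slope of Thallos dye fluorescence rise after thallium is added; log ratio against the mean of 0.3% DMSO vehicle wells on the same plate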
[18] = tested on: F380Y/beta2Delta; assay: as above; settings: at 30 µM
[19] = target: Calcium-activated potassium channel subunit alpha-1 (Homo sapiens) + Leucine-rich repeat-containing protein 26 (Homo sapiens) (UniProt Q12791+Q2I0M4); assay: as above; settings: F380Y/Slo1WT/gamma1, at 30 µM
[20] = measured here: epithelial PC-3E GFP cell survival
[21] = measured here: mesenchymal TEM4-18 mCherry cell survival
[22] = MELAS cybrid survival, CellTiter-Glo 48 h, stronger effect = higher value
[23] = Rieske KO mouse fibroblast survival, CellTiter-Glo 72 h

Sequence of NAD(+) hydrolase SARM1 (Homo sapiens) (Q6SZW1 whole entry, looked up, the tested form may be a part): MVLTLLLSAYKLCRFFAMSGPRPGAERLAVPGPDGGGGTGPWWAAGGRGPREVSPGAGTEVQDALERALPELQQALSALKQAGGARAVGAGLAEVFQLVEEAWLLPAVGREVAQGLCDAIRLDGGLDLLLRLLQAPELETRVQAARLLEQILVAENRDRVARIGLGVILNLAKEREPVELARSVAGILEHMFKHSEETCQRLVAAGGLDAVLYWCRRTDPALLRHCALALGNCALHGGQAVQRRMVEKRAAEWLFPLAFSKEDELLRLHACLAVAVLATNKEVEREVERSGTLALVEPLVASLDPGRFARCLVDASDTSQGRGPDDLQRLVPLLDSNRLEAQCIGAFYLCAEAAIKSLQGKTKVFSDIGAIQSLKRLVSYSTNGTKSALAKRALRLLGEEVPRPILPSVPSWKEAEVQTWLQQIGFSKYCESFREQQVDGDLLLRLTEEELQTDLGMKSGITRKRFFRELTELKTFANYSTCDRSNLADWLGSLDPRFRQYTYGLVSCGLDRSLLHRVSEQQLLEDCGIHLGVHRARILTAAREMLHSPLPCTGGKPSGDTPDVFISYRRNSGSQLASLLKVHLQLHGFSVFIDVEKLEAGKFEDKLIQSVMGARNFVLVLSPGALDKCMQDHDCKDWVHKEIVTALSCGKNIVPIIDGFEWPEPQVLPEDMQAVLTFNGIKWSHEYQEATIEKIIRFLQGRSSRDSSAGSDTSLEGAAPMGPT
Sequence of Calcium-activated potassium channel subunit alpha-1 (Homo sapiens) + Leucine-rich repeat-containing protein 26 (Homo sapiens) (Q2I0M4 whole entry, looked up, one chain of several): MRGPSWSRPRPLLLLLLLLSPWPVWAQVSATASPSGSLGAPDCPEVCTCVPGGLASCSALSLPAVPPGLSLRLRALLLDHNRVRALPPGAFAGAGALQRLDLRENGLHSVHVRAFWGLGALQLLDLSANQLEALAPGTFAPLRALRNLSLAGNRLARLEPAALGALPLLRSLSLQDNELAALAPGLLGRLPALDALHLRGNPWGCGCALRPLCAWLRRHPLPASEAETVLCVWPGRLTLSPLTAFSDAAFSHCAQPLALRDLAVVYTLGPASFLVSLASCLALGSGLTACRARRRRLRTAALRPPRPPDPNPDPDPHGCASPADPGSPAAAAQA
Sequence of 6-phosphogluconate dehydrogenase, decarboxylating (Homo sapiens) (P52209 whole entry, looked up): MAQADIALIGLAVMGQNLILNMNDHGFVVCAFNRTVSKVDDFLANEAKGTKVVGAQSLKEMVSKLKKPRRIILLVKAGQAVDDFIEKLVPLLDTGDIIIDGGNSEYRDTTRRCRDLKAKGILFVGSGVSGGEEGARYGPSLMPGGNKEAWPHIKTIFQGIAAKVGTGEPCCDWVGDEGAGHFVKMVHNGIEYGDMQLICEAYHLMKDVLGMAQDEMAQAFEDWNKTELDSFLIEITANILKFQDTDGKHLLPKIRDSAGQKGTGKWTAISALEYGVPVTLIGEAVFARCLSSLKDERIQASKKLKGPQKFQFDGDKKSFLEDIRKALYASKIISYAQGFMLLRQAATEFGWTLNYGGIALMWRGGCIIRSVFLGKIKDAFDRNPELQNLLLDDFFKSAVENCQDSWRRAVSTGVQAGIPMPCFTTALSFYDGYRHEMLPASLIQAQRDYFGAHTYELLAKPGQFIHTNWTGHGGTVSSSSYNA
Sequence of Mitogen-activated protein kinase 7 (Homo sapiens) (Q13164 whole entry, looked up, the tested form may be a part): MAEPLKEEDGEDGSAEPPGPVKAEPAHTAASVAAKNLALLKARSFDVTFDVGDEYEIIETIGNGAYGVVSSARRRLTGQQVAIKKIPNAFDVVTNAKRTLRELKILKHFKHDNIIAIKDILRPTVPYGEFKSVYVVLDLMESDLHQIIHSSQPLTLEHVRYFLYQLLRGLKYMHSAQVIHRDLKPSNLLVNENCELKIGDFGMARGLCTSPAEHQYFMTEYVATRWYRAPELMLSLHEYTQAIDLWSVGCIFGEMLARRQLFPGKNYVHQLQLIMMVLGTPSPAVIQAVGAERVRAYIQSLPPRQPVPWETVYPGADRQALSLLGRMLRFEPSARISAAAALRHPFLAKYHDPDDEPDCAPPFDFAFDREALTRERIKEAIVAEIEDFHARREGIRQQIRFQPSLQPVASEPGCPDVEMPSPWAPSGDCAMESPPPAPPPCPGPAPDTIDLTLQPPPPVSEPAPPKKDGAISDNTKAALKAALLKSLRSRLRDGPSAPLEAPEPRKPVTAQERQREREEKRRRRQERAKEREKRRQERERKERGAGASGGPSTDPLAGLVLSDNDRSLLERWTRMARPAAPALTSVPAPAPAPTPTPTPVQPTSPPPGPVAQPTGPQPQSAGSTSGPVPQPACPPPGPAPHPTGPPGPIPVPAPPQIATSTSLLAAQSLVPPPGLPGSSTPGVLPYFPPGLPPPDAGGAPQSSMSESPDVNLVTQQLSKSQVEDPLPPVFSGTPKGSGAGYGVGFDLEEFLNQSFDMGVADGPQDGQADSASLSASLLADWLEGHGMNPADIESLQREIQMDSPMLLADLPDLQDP

CN(C)CCC=C1c2ccccc2CCc2ccccc21
inactive: inhibition [1] -7.73% | inhibition [2] -2% | fluorescence ratio [3] 0.92 | nuclear beta-catenin stimulation ([4]; at 10 µM) -0.4% | viability decrease [6] -59% | tube area decrease [7] 25% | GLP1 secretion stimulation [8] 5% | inhibition of viability [9] 21.5% | viability decrease (inhibition) [11] -1.8% | inhibition [12] 6.7% | red/green cell ratio (normalised) [13] 1 | z-score [14, 22] -0.201 and -0.81 | remaining NAD [15] 10 nM | luciferase signal [16] 36 AU | log fold change Tl+ flux [19] 0.0267
1.31: normalised cell number [13, 20] | normalised cell number [13, 21]
active: insulin secretion stimulation [5] 41.5% | viability decrease (inhibition) [10] 72.1% | log fold change Tl+ flux [17] 0.184 | log fold change Tl+ flux [18] 0.179
-0.129 and 0.0803: z-score [14, 23]
1.1%: nuclear beta-catenin stimulation ([4]; stimulation, at 2 µM)

OC(CCN1CCCCC1)(c1ccccc1)C1CCCCC1 (stereo unspecified)
1: normalised cell number [13, 21]
7.5%: nuclear beta-catenin stimulation ([4]; stimulation, at 2 µM)
0.169: z-score [14, 23]
0.92: normalised cell number [13, 20]
inactive: inhibition [1] -5.91% | inhibition [2] -2.76% | fluorescence ratio [3] 0.95 | nuclear beta-catenin stimulation ([4]; at 10 µM) -1.1% | insulin secretion stimulation [5] 12.4% | viability decrease [6] -59.3% | tube area decrease [7] 5% | GLP1 secretion stimulation [8] 3.3% | inhibition of viability [9] 34.2% | viability decrease (inhibition) [11] 18.6% | inhibition [12] 5.23% | red/green cell ratio (normalised) [13] 1.08 | z-score [14, 22] 0.423 | remaining NAD [15] 10 nM | luciferase signal [16] 56 AU | log fold change Tl+ flux [17] 0.0654 | log fold change Tl+ flux [18] -0.0109 | log fold change Tl+ flux [19] -0.0285
active: viability decrease (inhibition) [10] 67.1%

CCN(CC)CCOC(=O)C1(C2CCCCC2)CCCCC1
1.1%: nuclear beta-catenin stimulation ([4]; stimulation, at 2 µM)
1.25: normalised cell number [13, 20]
active: viability decrease (inhibition) [10] 84.8% | luciferase signal [16] 1050 AU
inactive: inhibition [1] -3.18% | inhibition [2] 4.1% | fluorescence ratio [3] 0.95 | nuclear beta-catenin stimulation ([4]; at 10 µM) 2.1% | insulin secretion stimulation [5] 6.9% | viability decrease [6] -64.7% | tube area decrease [7] -0.9% | GLP1 secretion stimulation [8] 5.4% | inhibition of viability [9] 36.5% | viability decrease (inhibition) [11] 34.2% | inhibition [12] 11.5% | red/green cell ratio (normalised) [13] 1.32 | z-score [14, 22] 0.288 and 0.358 | remaining NAD [15] 10 nM | log fold change Tl+ flux [17] 0.0289 | log fold change Tl+ flux [18] 0.0166 | log fold change Tl+ flux [19] -0.023
1.66: normalised cell number [13, 21]
-0.235 and -0.17: z-score [14, 23]

CCCNC(C)C(=O)Nc1ccccc1C (stereo unspecified)
0.2%: nuclear beta-catenin stimulation ([4]; stimulation, at 2 µM)
1.32: normalised cell number [13, 21]
inactive: inhibition [1] -4.09% | inhibition [2] -0.48% | fluorescence ratio [3] 0.97 | nuclear beta-catenin stimulation ([4]; at 10 µM) 2.8% | insulin secretion stimulation [5] -0.2% | viability decrease [6] -19.3% | tube area decrease [7] -7.6% | GLP1 secretion stimulation [8] -2.8% | inhibition of viability [9] -6.47% | viability decrease (inhibition) [10] 14.5% | viability decrease (inhibition) [11] -13.2% | inhibition [12] 10.3% | red/green cell ratio (normalised) [13] 1.41 | z-score [14, 22] 0.649 and 0.0198 and 0.84 | remaining NAD [15] 10 nM | luciferase signal [16] 232 AU | log fold change Tl+ flux [17] 0.0152 | log fold change Tl+ flux [18] 0.0464 | log fold change Tl+ flux [19] -0.0185
0.93: normalised cell number [13, 20]
-0.309 and -0.0551 and 0.281: z-score [14, 23]

CN(C)C(=O)Oc1ccc[n+](C)c1
1.15: normalised cell number [13, 20]
1.53: normalised cell number [13, 21]
inactive: inhibition [1] 0.45% | inhibition [2] 0.29% | fluorescence ratio [3] 0.97 | nuclear beta-catenin stimulation ([4]; at 10 µM) 0.1% | insulin secretion stimulation [5] 0.95% | viability decrease [6] 10.7% | tube area decrease [7] -21.1% | GLP1 secretion stimulation [8] -3.2% | inhibition of viability [9] -1% | viability decrease (inhibition) [10] -8.3% | viability decrease (inhibition) [11] -12.1% | inhibition [12] -7.31% | red/green cell ratio (normalised) [13] 1.32 | z-score [14, 22] 0.178 and 0.175 | remaining NAD [15] 10 nM | luciferase signal [16] 48 AU | log fold change Tl+ flux [17] -0.00126 | log fold change Tl+ flux [18] -0.0385 | log fold change Tl+ flux [19] 0.0382
10.5%: nuclear beta-catenin stimulation ([4]; stimulation, at 2 µM)
0.0482 and -0.383: z-score [14, 23]

CC(N=C(NC#N)Nc1ccncc1)C(C)(C)C (stereo unspecified)
1.72: normalised cell number [13, 21]
inactive: inhibition [1] -0.22% | inhibition [2] 1.97% | fluorescence ratio [3] 0.95 | nuclear beta-catenin stimulation ([4]; at 10 µM) -0.6% | insulin secretion stimulation [5] 2.1% | viability decrease [6] -8.9% | tube area decrease [7] -9.6% | GLP1 secretion stimulation [8] -3.6% | inhibition of viability [9] 12.1% | viability decrease (inhibition) [10] -10.1% | viability decrease (inhibition) [11] 5.8% | inhibition [12] -10.6% | red/green cell ratio (normalised) [13] 1.42 | z-score [14, 22] 0.121 and 0.328 | remaining NAD [15] 10 nM | luciferase signal [16] 64 AU | log fold change Tl+ flux [17] -0.0323 | log fold change Tl+ flux [18] 0.0089 | log fold change Tl+ flux [19] -0.0269
-0.266 and 0.371: z-score [14, 23]
1.21: normalised cell number [13, 20]
-1.6%: nuclear beta-catenin stimulation ([4]; stimulation, at 2 µM)

Cc1ccc(S(=O)(=O)NC(=O)NN2CCCCCC2)cc1
-0.9%: nuclear beta-catenin stimulation ([4]; stimulation, at 2 µM)
active: insulin secretion stimulation [5] 60.9%
1.09: normalised cell number [13, 20]
inactive: inhibition [1] -2.27% | inhibition [2] -2.76% | fluorescence ratio [3] 1 | nuclear beta-catenin stimulation ([4]; at 10 µM) 0.5% | viability decrease [6] -7% | tube area decrease [7] -13.2% | GLP1 secretion stimulation [8] 1.4% | inhibition of viability [9] -14.9% | viability decrease (inhibition) [10] -1.7% | viability decrease (inhibition) [11] 4.8% | inhibition [12] 16.2% | red/green cell ratio (normalised) [13] 1.04 | z-score [14, 22] -0.943 and -0.476 | remaining NAD [15] 10 nM | luciferase signal [16] 144 AU | log fold change Tl+ flux [17] -0.0421 | log fold change Tl+ flux [18] -0.0238 | log fold change Tl+ flux [19] 0.0367
1.13: normalised cell number [13, 21]
-0.174 and -0.295: z-score [14, 23]
